The whole screen tested about 320,000 compounds, of which about 2,100 (0.66%) were called active. Inconclusive results (about 53%) are left out. The sample holds actives, similar compounds and a random draw of the others, so the mix is not that of the screen. Calls follow the shape of the dose curve; as a rule, active = well fitted inhibition curve with a large enough effect in the signal ratio, with a control signal flat (not every such curve was filed as active); inconclusive = small, poorly fitted or top-dose-only effect, or effect the other way, or a change in a side signal; inactive = flat fitted curve, though single readings scatter; the % refers to the signal ratio.
Potency is read from the fitted curve at half-maximal effect.

A short description of this experiment: qHTS Assay for Lipid Storage Modulators in Drosophila S3 Cells.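 As to cell number change: cells counted by Cell Tracker Red CMTPX staining in the red channel.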 As to lipid storage change, negative = inhibition: % is scaled to controls: 0 for no effect and ±100 for the full control effect. The following applies: BODIPY lipid droplet fluorescence, 18-24 h, cells fed with added oleic acid; cell number change: measured here: cell count max response; series mostly up to 46.1 µM. The essentials:
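Laser-scanning cytometry quantifies lipid droplet accumulation (500–530 nm total intensity; droplet/cell object ratio) in oleic acid-fed (400 uM added) Drosophila S3 cells treated with a concentration series. 20 uM Triacsin C defined 100% inhibition.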
For `CCOc1c(Br)cc(CNc2ccc(N3CCOCC3)cc2)cc1OC`, the Potency entry was “inactive” and the cell number change is -20.8%.
Taken in the same sequence, the figures for `COc1c(Br)cc(Br)cc1C(=O)O` were 20.6 µM (active) and -14.5%.
For the compound `COc1ccc(/C=N/Nc2cc(C)nc(N3CCOCC3)n2)c(OC)c1`, the Potency entry was “inactive” and the cell number change turned out to be -6.43%.
Regarding `COCCCNC(=O)c1ccccc1-c1cc(C)no1`, the Potency entry is “inactive” and the cell number change was -2.62%.
As for `CCOCCCn1c(=S)[nH]c2cc(C(=O)NCCc3ccccc3)ccc2c1=O`, the Potency entry was “inactive”.
With `CC(C)(C)c1nnc(NC(=O)c2ccc3c(c2)OCO3)s1`, the Potency result is “inactive” and the cell number change was 5.88%.
Regarding `COc1ccc(OC)c(NC(=O)CCCc2ccccc2)c1`, the Potency entry is “inactive” and the cell number change was determined as 8.01%.
On to `Cc1ccc(N/C(N)=N/c2nc3c(c(=O)[nH]2)CCCC3)c(C)c1`, for which the Potency entry was “inactive” and the cell number change came out at 25.1%.
On to `CCN(CC)c1ccc(NC(=S)NC(=O)C2CCC2)cc1`, for which the Potency is 4.11 µM (active) and the cell number change worked out at -16.8%.
For the compound `Cc1c(Cl)cccc1NC(=S)N1CCC(N(C)CC2CCCO2)CC1` (configuration not stated), the Potency result was “inactive” and the cell number change turned out to be 7.58%.
Take `Cc1csc(NC(=O)c2cnc3ccccc3n2)n1`: the Potency is 1.64 µM (active).
Regarding `O=C(NC(=O)c1c(Cl)cccc1Cl)Nc1ccc(Oc2cccnc2)nc1`, the Potency entry was “inactive” and the cell number change was found to be 1.56%.
With `COc1ccc(CN2CCSCC2)cc1C`, the Potency was 23.1 µM (active) and the cell number change was determined as 8.44%.
Consider `CS(=O)(=O)N(CC(=O)NCC1CCCO1)c1ccc(F)c(Cl)c1` (configuration not stated), for which the Potency was 14.6 µM (active) and the cell number change is -13%.
The like results for `CCCCn1c(CN2CCN(c3ccccc3)CC2)nc2c1c(=O)n(C)c(=O)n2C` were, in that order, 20.6 µM (active) and -29.7%.
The like results for `O=C(Cc1ccccc1)NC(NC(=S)Nc1cc(Cl)ccc1Cl)C(Cl)(Cl)Cl` (configuration not stated) were, in that order, “inactive” and -5.82%.
For `CCOc1ccc(NC(=O)c2cc(S(=O)(=O)N3CCOCC3)cs2)cc1`, the Potency result is “inactive” and the cell number change was -10.9%.
Turning to `COC(=O)c1ccccc1Oc1ccc(NC(=O)CCCl)cc1`, the Potency entry is “inactive” and the cell number change is -3.28%.
Consider `COc1cc(OC)cc(-c2c(-c3cccs3)c3cc(-c4ccc(N(C)C)nc4)ccc3n2C)c1`, for which the Potency result was “inactive” and the cell number change was 14.6%.
In the case of `O=C1Cc2ccccc2C(=O)N1c1cccc(Cl)c1`, the Potency result is “inactive” and the cell number change is 10.3%.
With `COc1cc(NC(=O)c2ccc([N+](=O)[O-])o2)ccc1NC(=O)c1ccco1`, the Potency is 8.2 µM (active) and the cell number change is -26.2%.
With `Cc1cc2oc(C(=O)N3CCN(CCc4ccccn4)CC3)c(C)c2cc1C`, the Potency result was “inactive”.
On to `O=C(NCC(=O)N(CCN1CCOCC1)C(C(=O)NC1CCCC1)c1ccccc1)c1cccs1` (configuration not stated), for which the Potency entry was “inactive” and the cell number change is -0.374%.
In the case of `Cc1cccc(/C=N/NC(=O)c2cc(Br)ccc2O)n1`, the Potency entry is “inactive” and the cell number change worked out at 0.985%.
Taken in the same sequence, the figures for `O=C(Nc1ccc(N2CCCC2)c(Cl)c1)c1ccco1` were “inactive” and -15.9%.
As for `O=C(Nc1ccccn1)c1ccc(Cl)c(S(=O)(=O)N2CCOCC2)c1`, the Potency result is “inactive” and the cell number change turned out to be 13.7%.
Taken in the same sequence, the figures for `O=C(NCCCN1CCOCC1)C(=O)NCC1OCCN1S(=O)(=O)c1cc(F)ccc1F` (configuration not stated) were “inactive” and 10.3%.
Turning to `O=S(=O)(c1ccc(F)cc1)N1CCCN(Cc2c(F)cccc2F)CC1`, the Potency entry was “inactive”.
Regarding `COc1ccc2c(c1)[C@H]1[C@H](CO2)[C@H](c2ccccc2)[C@]2(C)C(=O)Nc3ccccc3C(=O)N12`, the Potency entry is “inactive” and the cell number change is -2.57%.
The like results for `CCN=C1S/C(=C/c2ccc(-c3ccc(F)cc3)o2)C(=O)N1CC` were, in that order, 18.4 µM (active) and 4.49%.
Consider `O=C(CCC(=O)Nc1ccccc1Cl)NNC(=O)c1ccco1`, for which the Potency result is “inactive” and the cell number change was found to be 11.4%.
Consider `Cc1ccccc1NC(=O)c1onc2c1CCCC2`, for which the Potency is 25.9 µM (active).
Take `Cc1ccc(CS(=O)(=O)c2ncc(Cl)c(C(=O)Nc3nnc(C(C)C)s3)n2)cc1`: the Potency result is “inactive” and the cell number change stood at -27.5%.
Taken in the same sequence, the figures for `CC1(C)CC(=O)C=C(Nc2ccc(S(N)(=O)=O)cc2)C1` were “inactive” and 5.75%.
As to `CN1C(=S)SC(C)(C)C1(C)NO` (configuration not stated), the Potency is 1.64 µM (active) and the cell number change worked out at 0.152%.
Taken in the same sequence, the figures for `Cc1cccc(N2CCN(C(=O)C(NS(=O)(=O)c3cccs3)c3ccccc3)CC2)c1C` (configuration not stated) were “inactive” and -2.06%.
`CCCC1(c2ccccc2)NC(=O)N(CC(=O)c2[nH]c(C)c(C(=O)OCC)c2C)C1=O` (configuration not stated): the Potency was 8.2 µM (active) and the cell number change worked out at -26.5%.
As for `Cc1ccc(S(=O)(=O)Nc2nc3ccccc3nc2NCc2ccc3c(c2)OCO3)cc1C`, the Potency result was “inactive” and the cell number change was determined as -0.718%.
With `CC(=O)Oc1ccccc1N(C(C)=O)S(=O)(=O)c1ccc(C)cc1`, the Potency entry is “inactive” and the cell number change is -8.62%.
As for `CCCCN(c1ccccc1)c1ncnc2nc[nH]c12`, the Potency entry was “inactive” and the cell number change was 0.284%.
The like results for `COc1ccc(CC(=O)NCC2COc3ccccc3O2)cc1` (configuration not stated) were, in that order, “inactive” and 0.718%.
For the compound `COc1ccccc1NC(=O)CCNS(=O)(=O)c1ccc2c(c1)CC(C)N2C(=O)C1CC1` (configuration not stated), the Potency entry is “inactive” and the cell number change was 3.62%.
`NC(=O)c1c(NC(=O)c2ccc(F)cc2Cl)sc2c1CCC2`: the Potency result was “inactive” and the cell number change was 3.89%.
In the case of `CSCC[C@H](NC(=O)COc1ccc(Cl)cc1)C(=O)N1CCC2(CC1)NCCc1[nH]cnc12`, the Potency result is “inactive”.
With `Cc1ccc(NC(=O)C(=O)NCCc2c[nH]c3ccccc23)cc1C`, the cell number change stood at 15% and the lipid storage change, negative = inhibition is 3.29% [at 9.22 µM] (inactive).
With `COc1cc2c(cc1NC(=O)c1cccnc1)CCCC2`, the Potency entry was “inactive” and the cell number change is -6.97%.
Taken in the same sequence, the figures for `CCCCn1c(=N)n(CC(=O)O)c2ccccc21` were “inactive” and -0.932%.
The like results for `COC(=O)c1cc(CNC(=O)c2sccc2-c2ccccc2)ccc1OC` were, in that order, “inactive” and -10.7%.
As for `CCOc1ccccc1/C=N/n1nnnc1N`, the Potency entry is “inactive” and the cell number change was -5.74%.

Values taken from PubChem BioAssay AID2685 (National Center for Advancing Translational Sciences (NCATS), 2010).
